From the OligoGym collection
Note: reference of the scale not given here.

What follows are sequences tested against KIR2DL5B (assay: pooled miR-30 sensor sort-seq; sequence = guide strand). Conditions: shRNA.
TTTGTCTGTGTGAAAACGCAGT showed a sensor-assay potency score (higher = more potent) of -0.271. With TTGAAGAGTTTCCTGTGACAGA the sensor-assay potency score (higher = more potent) was -0.517. TATCTGTTGGAGGTGCCTTGGG showed a sensor-assay potency score (higher = more potent) of -0.788. Sequence AACTACTTGAAGAGTTTCCTGT has a sensor-assay potency score (higher = more potent) of 0.126.

Each sequence was assayed against KLC3 in the same assay as above. Conditions: shRNA.
Sequence TTGTACAGCTCTTCCGCTTGTT has a sensor-assay potency score (higher = more potent) of 0.24. Sequence TCTTTGTACAGCTCTTCCGCTT has a sensor-assay potency score (higher = more potent) of -0.542. Sequence ATCTTGGAGAGTGAGCTGCTGC has a sensor-assay potency score (higher = more potent) of -1.26. Sequence TTCTGTTTCAGGTAGGCTGAGG has a sensor-assay potency score (higher = more potent) of -0.432. With TTTGTACTTGTTCTGGTCCCGG the sensor-assay potency score (higher = more potent) was -0.559. For TTGTACTTGTTCTGGTCCCGGT, the sensor-assay potency score (higher = more potent) was -0.388. TTTCTTTGTACAGCTCTTCCGC showed a sensor-assay potency score (higher = more potent) of -0.28. In the case of TTGAGTGACATGGCTCTCTTCA, the sensor-assay potency score (higher = more potent) is reported as -0.297. TTGATACTTGTTCTGTTTCAGG was tested, and the sensor-assay potency score (higher = more potent) was -0.751. TTGGAGAGTGAGCTGCTGCGGC showed a sensor-assay potency score (higher = more potent) of -0.586. TTCTTTGTACTTGTTCTGGTCC gave a sensor-assay potency score (higher = more potent) of -0.164. TTCTTTGTACAGCTCTTCCGCT gave a sensor-assay potency score (higher = more potent) of -0.475.

What follows are sequences tested against KLF14 in the same assay as above. Conditions: shRNA.
ATAGGCTTTGGTGCAGCCCGGG was tested, and the sensor-assay potency score (higher = more potent) was -0.764. Work on TACTCGATCATATCTGGATGAT yielded a sensor-assay potency score (higher = more potent) of -0.368. TTGGTCAGGTGGTCGCTCCGGG was tested, and the sensor-assay potency score (higher = more potent) was -0.324. With ATATCTGGATGATAGGTTGGGT the sensor-assay potency score (higher = more potent) was -0.162. Sequence TAAACTTCTTGTCGCAGTCGAG has a sensor-assay potency score (higher = more potent) of -0.734. TAGGCTTTGGTGCAGCCCGGGA gave a sensor-assay potency score (higher = more potent) of -1.12. TATCTGGATGATAGGTTGGGTG showed a sensor-assay potency score (higher = more potent) of -1.33. TTGTAATAGGCTTTGGTGCAGC showed a sensor-assay potency score (higher = more potent) of -0.333. AAACTTCTTGTCGCAGTCGAGC gave a sensor-assay potency score (higher = more potent) of -1.65. With TTGAGGTGCGACGACTTGTAAT the sensor-assay potency score (higher = more potent) was -1.63. TTCTTGTCGCAGTCGAGCCAGT showed a sensor-assay potency score (higher = more potent) of -1.02. Work on TCGCAGTCGAGCCAGTCGCAGG yielded a sensor-assay potency score (higher = more potent) of -1.84.

These sequences were tested against KLF15 in the same assay as above. Conditions: shRNA.
TCTCGCACACAGGACACTGGTA gave a sensor-assay potency score (higher = more potent) of -0.647. TATCTAGTTCTCTCACACCCAG showed a sensor-assay potency score (higher = more potent) of -0.809. Sequence TATTTTATGTGGATGGACCTAT has a sensor-assay potency score (higher = more potent) of 0.313. Work on TAGCACTAAAGTTCTGGCCTTG yielded a sensor-assay potency score (higher = more potent) of -0.309. AAACTCTTCAATCTCCTCCAGG was tested, and the sensor-assay potency score (higher = more potent) was -0.475. For TAAACCTGTCAAAACAAGCTAG, the sensor-assay potency score (higher = more potent) was -0.421. TTGGTGTACATCTTGCTGCAGC gave a sensor-assay potency score (higher = more potent) of -0.584. Work on TATATTTTTATGAAGGACCAAA yielded a sensor-assay potency score (higher = more potent) of -0.999. TTTGGTGTACATCTTGCTGCAG gave a sensor-assay potency score (higher = more potent) of 0.126. With TAACATTGCCATGTCCCTCTGG the sensor-assay potency score (higher = more potent) was 0.313. TGGATCTGCAGCAACACTGGGA showed a sensor-assay potency score (higher = more potent) of -0.384. For TTAAATTTCAAATTTACACAAA, the sensor-assay potency score (higher = more potent) was -0.919.
